# Measured values from the supplement of paper PMC10849652.
# About 7,900 targets were measured; listed, in parts, are those with a hit and a random draw of the rest. About 0.6% of all pairs of compound and target were hits.
# Assays:
# Assay in all cases: log2 fold change, soluble protein after heating vs DMSO (PISA); higher = thermal stabilisation; K562 cells, 10 uM, 30 min; active = over 0.2 and 3.5 SD of the protein, either way, in both replicates (recomputed)
# [1] = compound: CC[C@@H]1C(=O)N(C)c2cnc(Nc3ccc(C(=O)NC4CCN(C)CC4)cc3OC)nc2N1C1CCCC1
# Outline: (§1)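 Aliquots of K562 cells (2×10^6 cells/mL) treated with 10 μM compound for 30 min were heated for 3 min over 48°C-58°C. After pooling and extraction in PBS with 0.5% NP-40 at 4°C, soluble protein from a 21,000xg, 90 min spin was quantified by TMTpro 16plex LC-MS/MS with channel sums equalised. Thermal stability is expressed against control samples, from duplicates, as a log2 fold change.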
# volasertib = compound: CC[C@@H]1C(=O)N(C)c2cnc(Nc3ccc(C(=O)N[C@H]4CC[C@H](N5CCN(CC6CC6)CC5)CC4)cc3OC)nc2N1C(C)C [volasertib]
# Outline: as §1
# [2] = compound: CC[C@H](C)N1C=C(C2=C(C=C(C=C21)C3=CN=C(C=C3)N4CCNCC4)C(=O)NCC5=C(C=C(NC5=O)C)C)C
# Outline: as §1
# epoxomicin = compound: CC[C@H](C)[C@@H](C(=O)N[C@@H]([C@@H](C)O)C(=O)N[C@@H](CC(C)C)C(=O)[C@]1(CO1)C)NC(=O)[C@H]([C@@H](C)CC)N(C)C(=O)C [epoxomicin]
# Outline: as §1
# [3] = compound: CCn1c(C(=O)N(C2CC2)C2CC2)cc2c3c(ncn3C)c(Nc3cc(C)n(C)n3)nc21
# Outline: as §1
# [4] = compound: CCn1cc(-c2ccnc3[nH]c(-c4cccc(CN(C)C)c4)cc23)c(-c2ccc(NC(=O)N(C)C)cc2)n1
# Outline: as §1
# [5] = compound: CN(C)CC(=O)Nc1ccc2[nH]c(=O)c3ccccc3c2c1
# Outline: as §1
# rosiglitazone = compound: CN(CCOC1=CC=C(C=C1)C[C@H]2C(=O)NC(=O)S2)C3=CC=CC=N3 (racemic) [rosiglitazone]
# Outline: as §1
# [6] = compound: CN1C2=C(C3=C1C(=O)N(N=C3)CC4=CC(=CC=C4)N)SC(=C2)S(=O)C
# Outline: as §1
# [7] = compound: CN1CCC(CNc2ccc3ncc(-c4cccc(OC(F)(F)F)c4)n3n2)CC1
# Outline: as §1
# saracatinib = compound: CN1CCN(CCOc2cc(OC3CCOCC3)c3c(Nc4c(Cl)ccc5c4OCO5)ncnc3c2)CC1 [saracatinib]
# Outline: as §1
# sotrastaurin = compound: CN1CCN(c2nc(C3=C(c4c[nH]c5ccccc45)C(=O)NC3=O)c3ccccc3n2)CC1 [sotrastaurin]
# Outline: as §1
# alvocidib = compound: CN1CC[C@H](c2c(O)cc(O)c3c(=O)cc(-c4ccccc4Cl)oc23)[C@H](O)C1 [alvocidib]
# Outline: as §1
# Tubastatin A = compound: CN1CCc2c(c3ccccc3n2Cc2ccc(C(=O)NO)cc2)C1 [Tubastatin A]
# Outline: as §1
# [8] = compound: CNC(=O)C1=CC=CC=C1NC2=NC(=NC=C2Cl)NC3=C(C=C(C=C3)N4CCOCC4)OC
# Outline: as §1
# defactinib = compound: CNC(=O)c1ccc(Nc2ncc(C(F)(F)F)c(NCc3nccnc3N(C)S(C)(=O)=O)n2)cc1 [defactinib]
# Outline: as §1
# rucaparib = compound: CNCc1ccc(-c2[nH]c3cc(F)cc4c3c2CCNC4=O)cc1 [rucaparib]
# Outline: as §1
# [9] = compound: CNc1nc(-c2ccc3c(N)n[nH]c3c2)cc(N2C[C@@H](C(=O)NC3CCCCC3)CC[C@H]2C)n1
# Outline: as §1
# encorafenib = compound: COC(=O)N[C@@H](C)CNc1nccc(-c2cn(C(C)C)nc2-c2cc(Cl)cc(NS(C)(=O)=O)c2F)n1 [encorafenib]
# Outline: as §1
# [10] = compound: COC(=O)[C@H](CCSC)NC(=O)C1=C(C=C(C=C1)NC[C@H](CS)N)C2=CC=CC=C2
# Outline: as §1
# Sequence of UniProt O75376 (O75376 whole entry, looked up): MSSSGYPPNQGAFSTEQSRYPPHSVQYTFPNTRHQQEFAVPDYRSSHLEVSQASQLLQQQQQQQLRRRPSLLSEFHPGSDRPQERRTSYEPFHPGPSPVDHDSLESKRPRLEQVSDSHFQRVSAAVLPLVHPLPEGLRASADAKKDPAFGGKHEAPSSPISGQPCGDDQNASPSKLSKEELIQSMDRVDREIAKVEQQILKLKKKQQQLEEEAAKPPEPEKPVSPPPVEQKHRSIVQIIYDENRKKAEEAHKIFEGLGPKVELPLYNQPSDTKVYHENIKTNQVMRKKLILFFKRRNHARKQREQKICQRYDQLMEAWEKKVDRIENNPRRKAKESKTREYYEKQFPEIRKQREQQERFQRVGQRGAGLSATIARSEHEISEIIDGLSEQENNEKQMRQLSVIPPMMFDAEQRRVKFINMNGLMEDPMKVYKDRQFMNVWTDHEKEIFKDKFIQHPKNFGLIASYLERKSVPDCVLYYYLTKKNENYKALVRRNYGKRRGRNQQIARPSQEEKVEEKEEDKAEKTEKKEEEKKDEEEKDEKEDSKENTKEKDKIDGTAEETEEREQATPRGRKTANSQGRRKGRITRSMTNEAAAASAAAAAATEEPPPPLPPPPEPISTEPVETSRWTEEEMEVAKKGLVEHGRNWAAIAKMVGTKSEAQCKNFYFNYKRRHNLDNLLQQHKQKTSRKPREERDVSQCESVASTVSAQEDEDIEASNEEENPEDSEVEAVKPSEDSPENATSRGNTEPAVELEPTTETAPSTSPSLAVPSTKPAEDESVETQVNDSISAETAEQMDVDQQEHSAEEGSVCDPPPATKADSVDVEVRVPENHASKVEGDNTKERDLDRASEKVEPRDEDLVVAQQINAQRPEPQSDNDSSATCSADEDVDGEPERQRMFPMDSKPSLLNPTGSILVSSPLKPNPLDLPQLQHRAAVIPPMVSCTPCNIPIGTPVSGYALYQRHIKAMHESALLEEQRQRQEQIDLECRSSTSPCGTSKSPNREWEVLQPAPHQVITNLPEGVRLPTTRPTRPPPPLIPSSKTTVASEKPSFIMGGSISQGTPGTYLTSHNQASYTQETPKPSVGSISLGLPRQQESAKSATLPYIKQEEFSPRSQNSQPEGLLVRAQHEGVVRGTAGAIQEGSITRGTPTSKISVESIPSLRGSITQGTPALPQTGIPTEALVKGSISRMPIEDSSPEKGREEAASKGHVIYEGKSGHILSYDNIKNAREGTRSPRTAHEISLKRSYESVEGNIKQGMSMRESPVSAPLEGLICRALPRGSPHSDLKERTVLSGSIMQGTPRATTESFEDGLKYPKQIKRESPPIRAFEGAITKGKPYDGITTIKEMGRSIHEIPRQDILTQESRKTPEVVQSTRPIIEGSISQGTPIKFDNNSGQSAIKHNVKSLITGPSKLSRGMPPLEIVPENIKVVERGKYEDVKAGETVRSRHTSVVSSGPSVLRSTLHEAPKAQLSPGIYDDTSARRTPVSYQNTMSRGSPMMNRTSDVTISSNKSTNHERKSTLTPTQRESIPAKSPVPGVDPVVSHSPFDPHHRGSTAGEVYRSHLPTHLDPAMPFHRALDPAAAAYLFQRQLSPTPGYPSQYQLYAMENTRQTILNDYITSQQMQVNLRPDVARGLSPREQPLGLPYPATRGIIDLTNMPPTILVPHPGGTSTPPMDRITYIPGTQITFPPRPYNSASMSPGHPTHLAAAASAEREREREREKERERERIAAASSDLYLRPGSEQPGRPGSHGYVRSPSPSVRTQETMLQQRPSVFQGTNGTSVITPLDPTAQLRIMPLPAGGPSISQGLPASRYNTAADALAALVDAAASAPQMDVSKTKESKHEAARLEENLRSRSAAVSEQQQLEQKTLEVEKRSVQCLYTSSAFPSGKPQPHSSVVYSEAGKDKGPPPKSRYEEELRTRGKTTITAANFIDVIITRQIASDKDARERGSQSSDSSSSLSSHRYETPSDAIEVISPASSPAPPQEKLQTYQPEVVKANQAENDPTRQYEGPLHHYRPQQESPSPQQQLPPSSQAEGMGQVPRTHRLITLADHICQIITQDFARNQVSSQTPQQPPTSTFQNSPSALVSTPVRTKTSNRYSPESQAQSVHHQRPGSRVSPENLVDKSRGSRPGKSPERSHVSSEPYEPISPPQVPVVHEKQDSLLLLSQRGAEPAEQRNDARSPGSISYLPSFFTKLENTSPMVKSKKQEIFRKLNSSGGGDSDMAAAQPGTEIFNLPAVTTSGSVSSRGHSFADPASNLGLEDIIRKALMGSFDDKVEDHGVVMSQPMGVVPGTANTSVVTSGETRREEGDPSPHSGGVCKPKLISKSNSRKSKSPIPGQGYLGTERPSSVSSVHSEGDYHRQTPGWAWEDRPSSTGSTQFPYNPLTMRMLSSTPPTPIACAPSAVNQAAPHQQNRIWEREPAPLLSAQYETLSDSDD
# Sequence of UniProt Q969V5 (Q969V5 whole entry, looked up): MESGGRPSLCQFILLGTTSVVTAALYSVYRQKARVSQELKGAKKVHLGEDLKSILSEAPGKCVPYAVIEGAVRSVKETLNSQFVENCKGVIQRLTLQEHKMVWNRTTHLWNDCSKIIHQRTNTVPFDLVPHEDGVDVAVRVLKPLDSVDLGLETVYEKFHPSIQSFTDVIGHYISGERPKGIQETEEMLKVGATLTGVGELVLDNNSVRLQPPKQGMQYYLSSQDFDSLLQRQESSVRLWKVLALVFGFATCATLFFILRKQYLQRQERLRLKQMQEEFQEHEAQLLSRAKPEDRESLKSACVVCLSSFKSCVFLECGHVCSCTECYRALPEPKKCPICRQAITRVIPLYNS
# Sequence of UniProt Q86WQ0 (Q86WQ0 whole entry, looked up): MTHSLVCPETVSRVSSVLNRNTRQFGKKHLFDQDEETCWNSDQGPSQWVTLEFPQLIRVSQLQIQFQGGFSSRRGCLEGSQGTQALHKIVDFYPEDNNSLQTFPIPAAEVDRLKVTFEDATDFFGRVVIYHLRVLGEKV
# Sequence of UniProt Q14980 (Q14980 whole entry, looked up): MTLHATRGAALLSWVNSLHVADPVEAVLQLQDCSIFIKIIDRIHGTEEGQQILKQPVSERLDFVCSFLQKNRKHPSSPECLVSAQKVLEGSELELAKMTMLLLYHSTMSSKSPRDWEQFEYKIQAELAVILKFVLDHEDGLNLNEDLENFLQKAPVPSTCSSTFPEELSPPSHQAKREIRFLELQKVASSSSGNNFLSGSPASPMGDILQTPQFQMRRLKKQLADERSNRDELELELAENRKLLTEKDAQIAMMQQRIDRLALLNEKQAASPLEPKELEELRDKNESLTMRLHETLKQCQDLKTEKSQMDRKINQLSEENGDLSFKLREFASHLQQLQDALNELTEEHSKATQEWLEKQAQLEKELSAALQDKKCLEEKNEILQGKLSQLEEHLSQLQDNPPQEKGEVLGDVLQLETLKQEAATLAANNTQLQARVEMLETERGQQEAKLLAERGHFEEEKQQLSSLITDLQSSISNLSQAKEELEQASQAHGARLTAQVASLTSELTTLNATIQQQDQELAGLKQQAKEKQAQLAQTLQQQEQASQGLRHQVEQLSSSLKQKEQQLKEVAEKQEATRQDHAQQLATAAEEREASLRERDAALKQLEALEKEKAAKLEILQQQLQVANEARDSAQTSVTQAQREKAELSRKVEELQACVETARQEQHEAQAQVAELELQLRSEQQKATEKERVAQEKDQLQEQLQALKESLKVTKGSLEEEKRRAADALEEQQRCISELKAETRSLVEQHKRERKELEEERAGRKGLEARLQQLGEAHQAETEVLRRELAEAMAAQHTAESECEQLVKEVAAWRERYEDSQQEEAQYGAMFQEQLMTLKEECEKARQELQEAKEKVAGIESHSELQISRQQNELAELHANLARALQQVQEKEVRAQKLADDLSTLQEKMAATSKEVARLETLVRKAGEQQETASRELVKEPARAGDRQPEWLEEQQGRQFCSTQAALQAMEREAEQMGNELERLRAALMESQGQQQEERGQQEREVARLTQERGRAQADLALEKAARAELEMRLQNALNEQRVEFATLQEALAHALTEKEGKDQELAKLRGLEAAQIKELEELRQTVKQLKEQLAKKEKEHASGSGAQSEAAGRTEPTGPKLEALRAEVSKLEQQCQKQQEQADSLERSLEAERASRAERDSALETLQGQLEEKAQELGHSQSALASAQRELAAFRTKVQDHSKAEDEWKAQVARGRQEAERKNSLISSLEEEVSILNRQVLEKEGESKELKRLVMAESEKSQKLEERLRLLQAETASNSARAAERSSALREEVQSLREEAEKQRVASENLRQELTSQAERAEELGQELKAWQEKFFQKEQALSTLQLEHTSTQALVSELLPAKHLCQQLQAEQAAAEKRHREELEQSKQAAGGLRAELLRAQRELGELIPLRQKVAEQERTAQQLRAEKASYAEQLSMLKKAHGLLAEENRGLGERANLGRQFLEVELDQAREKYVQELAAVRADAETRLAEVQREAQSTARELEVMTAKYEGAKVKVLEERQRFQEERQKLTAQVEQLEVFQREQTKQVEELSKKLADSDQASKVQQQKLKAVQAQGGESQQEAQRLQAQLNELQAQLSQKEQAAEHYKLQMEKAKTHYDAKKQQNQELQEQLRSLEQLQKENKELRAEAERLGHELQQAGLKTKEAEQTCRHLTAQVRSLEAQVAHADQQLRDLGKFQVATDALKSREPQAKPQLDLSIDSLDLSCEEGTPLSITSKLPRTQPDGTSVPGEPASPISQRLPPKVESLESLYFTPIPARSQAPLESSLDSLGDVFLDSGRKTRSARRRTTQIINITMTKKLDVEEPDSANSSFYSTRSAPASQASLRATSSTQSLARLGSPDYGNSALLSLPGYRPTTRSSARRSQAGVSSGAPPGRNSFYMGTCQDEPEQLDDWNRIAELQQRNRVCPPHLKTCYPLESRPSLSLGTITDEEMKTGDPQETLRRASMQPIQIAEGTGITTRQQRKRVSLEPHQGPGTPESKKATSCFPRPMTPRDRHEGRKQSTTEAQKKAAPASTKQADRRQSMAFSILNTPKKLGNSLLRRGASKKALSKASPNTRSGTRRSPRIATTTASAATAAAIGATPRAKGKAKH
Target,log2 fold change [1],log2 fold change (volasertib),log2 fold change [2],log2 fold change (epoxomicin),log2 fold change [3],log2 fold change [4],log2 fold change [5],log2 fold change (rosiglitazone),log2 fold change [6],log2 fold change [7],log2 fold change (saracatinib),log2 fold change (sotrastaurin),log2 fold change (alvocidib),log2 fold change (Tubastatin A),log2 fold change [8],log2 fold change (defactinib),log2 fold change (rucaparib),log2 fold change [9],log2 fold change (encorafenib),log2 fold change [10]
NUMA1 (UniProt Q14980),0.065 (inactive),0.034 (inactive),0.039 (inactive),-0.044 (inactive),-0.031 (inactive),0.068 (inactive),0.003 (inactive),-0.035 (inactive),0.115 (inactive),-0.191 (inactive),-0.069 (inactive),-0.235 (inactive),-0.063 (inactive),0.14 (inactive),-0.057 (inactive),-0.017 (inactive),0.118 (inactive),0.055 (inactive),0.174 (inactive),-0.009 (inactive)
NUP98 (UniProt P52948),-0.12 (inactive),-0.276 (active),0.084 (inactive),-0.012 (inactive),-0.027 (inactive),-0.018 (inactive),0.039 (inactive),0.068 (inactive),0.033 (inactive),-0.038 (inactive),-0.019 (inactive),-0.072 (inactive),-0.063 (inactive),0.041 (inactive),0.018 (inactive),-0.12 (inactive),0.063 (inactive),-0.037 (inactive),0.039 (inactive),-0.053 (inactive)
MRPS27 isoform 2 (UniProt Q92552),-0.02 (inactive),-0.041 (inactive),0.132 (inactive),0.052 (inactive),-0.033 (inactive),-0.046 (inactive),0.019 (inactive),0.05 (inactive),0.047 (inactive),-0.001 (inactive),-0.107 (inactive),-0.089 (inactive),-0.078 (inactive),0.06 (inactive),0.071 (inactive),-0.012 (inactive),0.069 (inactive),0.108 (inactive),0.109 (inactive),-0.045 (inactive)
MTOR (UniProt P42345),-0.131 (inactive),-0.305 (active),0.04 (inactive),-0.021 (inactive),-0.05 (inactive),-0.073 (inactive),0.036 (inactive),0.058 (inactive),0.017 (inactive),-0.286 (active),-0.076 (inactive),0.088 (inactive),-0.101 (inactive),0.002 (inactive),-0.005 (inactive),-0.09 (inactive),0 (inactive),-0.009 (inactive),0.041 (inactive),-0.02 (inactive)
NUDCD2 (UniProt Q8WVJ2),-0.177 (inactive),-0.566 (active),0.056 (inactive),-0.098 (inactive),-0.042 (inactive),0.021 (inactive),0.081 (inactive),0.093 (inactive),0.023 (inactive),-0.291 (inactive),-0.115 (inactive),-0.123 (inactive),-0.139 (inactive),0.051 (inactive),0.002 (inactive),-0.256 (inactive),-0.053 (inactive),0 (inactive),0.048 (inactive),0 (inactive)
NDUFA7 (UniProt O95182),-0.19 (inactive),-0.109 (inactive),-0.023 (inactive),0.052 (inactive),0 (inactive),0.011 (inactive),0.01 (inactive),-0.02 (inactive),0.027 (inactive),-0.324 (active),-0.037 (inactive),0.047 (inactive),-0.01 (inactive),-0.148 (inactive),-0.042 (inactive),0 (inactive),0.046 (inactive),-0.031 (inactive),-0.042 (inactive),-0.008 (inactive)
NCOR1 (UniProt O75376),-0.034 (inactive),-0.021 (inactive),0.142 (inactive),0.07 (inactive),-0.066 (inactive),0.046 (inactive),0.048 (inactive),0.044 (inactive),0.033 (inactive),-0.045 (inactive),0.074 (inactive),-0.094 (inactive),-0.179 (inactive),-0.009 (inactive),-0.041 (inactive),-0.113 (inactive),0.012 (inactive),-0.02 (inactive),0 (inactive),0.007 (inactive)
MRPS6 (UniProt P82932),-0.015 (inactive),-0.045 (inactive),0.03 (inactive),-0.012 (inactive),-0.06 (inactive),-0.067 (inactive),0.09 (inactive),0.072 (inactive),-0.021 (inactive),0.027 (inactive),-0.197 (inactive),-0.058 (inactive),-0.036 (inactive),0.011 (inactive),-0.003 (inactive),-0.023 (inactive),0.056 (inactive),0.092 (inactive),0.016 (inactive),-0.126 (inactive)
OXA1L (UniProt Q15070),-0.067 (inactive),-0.014 (inactive),-0.015 (inactive),-0.046 (inactive),0.013 (inactive),-0.012 (inactive),-0.019 (inactive),0.016 (inactive),-0.027 (inactive),-0.221 (active),0.018 (inactive),0.003 (inactive),-0.01 (inactive),-0.036 (inactive),0.004 (inactive),0.005 (inactive),-0.029 (inactive),-0.054 (inactive),-0.027 (inactive),0.031 (inactive)
MUL1 (UniProt Q969V5),0.061 (inactive),0 (inactive),0.045 (inactive),0.04 (inactive),-0.004 (inactive),0.014 (inactive),-0.028 (inactive),0.052 (inactive),-0.004 (inactive),-0.115 (inactive),0.054 (inactive),0.079 (inactive),-0.013 (inactive),0.047 (inactive),0.056 (inactive),0.059 (inactive),0.072 (inactive),-0.018 (inactive),-0.074 (inactive),0.079 (inactive)
NOL7 (UniProt Q9UMY1),0.226 (inactive),0.417 (inactive),-0.086 (inactive),-0.338 (inactive),-0.019 (inactive),0.232 (inactive),-0.123 (inactive),-0.154 (inactive),0.316 (inactive),0.237 (inactive),-0.057 (inactive),0.017 (inactive),0.379 (inactive),0.161 (inactive),0.032 (inactive),0.303 (inactive),0.312 (inactive),0.098 (inactive),0.1 (inactive),-0.042 (inactive)
NFATC3 (UniProt Q12968),0.038 (inactive),-0.331 (inactive),0.073 (inactive),-0.046 (inactive),0.065 (inactive),-0.038 (inactive),0.049 (inactive),0.068 (inactive),0.036 (inactive),0.039 (inactive),-0.003 (inactive),-0.451 (active),-0.148 (inactive),0.058 (inactive),-0.103 (inactive),-0.208 (inactive),0.281 (inactive),-0.539 (active),-0.166 (inactive),-0.051 (inactive)
MRPL47 (UniProt Q9HD33),0.094 (inactive),-0.038 (inactive),0.044 (inactive),0.061 (inactive),-0.021 (inactive),0.235 (inactive),-0.036 (inactive),-0.027 (inactive),0.071 (inactive),-0.325 (inactive),-0.168 (inactive),-0.024 (inactive),0.113 (inactive),0.081 (inactive),-0.028 (inactive),0.151 (inactive),-0.122 (inactive),0.17 (inactive),0.063 (inactive),-0.022 (inactive)
NR2C2AP isoform 2 (UniProt Q86WQ0),-0.108 (inactive),-0.061 (inactive),-0.018 (inactive),0.023 (inactive),-0.055 (inactive),0.018 (inactive),0 (inactive),0.039 (inactive),-0.223 (inactive),-0.152 (inactive),0.086 (inactive),0.018 (inactive),-0.089 (inactive),0.099 (inactive),0.027 (inactive),-0.106 (inactive),-0.031 (inactive),0.073 (inactive),-0.048 (inactive),-0.115 (inactive)
NME1 isoform 2 (UniProt P15531),0.061 (inactive),0.046 (inactive),0.03 (inactive),-0.01 (inactive),-0.087 (inactive),-0.134 (inactive),-0.028 (inactive),0.024 (inactive),-0.184 (inactive),-0.039 (inactive),-0.156 (inactive),0.049 (inactive),-0.103 (inactive),-0.024 (inactive),-0.087 (inactive),-0.01 (inactive),0.035 (inactive),0.069 (inactive),-0.032 (inactive),0.041 (inactive)
